# According to PubChem BioAssay AID492947 (National Center for Advancing Translational Sciences (NCATS), 2010):
# About 80 (0.02%) of roughly 330,000 compounds were called active. Where a call stands in place of a potency, no number is given. This is one part of a sample in which actives are shown more often than they occur. The call rests on the fitted dose curve; in most records, active means well fitted activation curve with a large enough effect; inconclusive means small, poorly fitted or top-dose-only effect; inactive means flat fitted curve, though single readings scatter. Square brackets hold non-standard residues; d marks the D form. Peptide text beside a SMILES is read from it. * marks the point of attachment. PhAc = O=C(Cc1ccccc1)*
# Target: Beta-2 adrenergic receptor (Homo sapiens) (UniProt P07550)
# Experiment: qHTS assay of beta-arrestin-biased ligands of beta2-adrenergic receptor; further: nearly all actives have a fitted effect of over 65% in size
# Settings: beta-arrestin recruitment to beta2AR, cell-based reporter; series mostly up to 46.1 µM
# Description: NIH Molecular Libraries Probe Production Network [MLPCN]
# NIH Chemical Genomics Center [NCGC]
# PI: Bryan Roth and Bob Lefkowitz
# The concept of biased agonism is an emerging concept of molecular pharmacology which proposes that seven transmembrane receptors (7TMRs) or G protein-coupled receptors (GPCRs), exist in multiple signaling conformations and complexes and that ligands (either agonists or antagonists) can induce signaling biased responses for distinct signal transduction cascades.
# Furthermore, accumulating evidence over the last decade has drawn attention to a novel function of beta-arrestins as signal transducers that scaffold various signaling molecules upon activation of 7TMRs. […] This beta-arrestin-biased signaling presumably leads to distinct physiological outcomes from those by G protein activation.
# Additionally, the active receptor conformations which […] on this beta-arrestin signaling are likely different from those activating G protein signaling
# The goal of this screening project will be to discover and optimize novel beta-arrestin-biased ligands for beta2-AR signaling. A luminescent cell-based assay for beta2-AR-mediated agonism, known as the Tango assay, has been validated in which ligand binding of a recombinant beta2-AR and subsequent recruitment of a recombinant beta-arrestin lead to the release of the transcriptional activator tTA, which upregulates transcription of a tTA-responsive luciferase gene. […] Compounds were screened as a concentration-titration series that ranged from 46 microM to 0.6 nM.
# NCGC Assay Protocol Summary:
# Tango cells were dispensed into white, solid, tissue-culture-treated 1536-well plates at 1500 cells/well in DMEM, containing 1% fetal bovine serum (FBS). Then, 23 nL of compounds or DMSO were delivered to each well using a pin tool. Plates were incubated at 37 degrees C, 5% CO2 for 18 hr. Then 2.5 uL luminescent substrate mix (in-house prepared: 150 mM Tris-Cl, pH 7.6, 3 mM MgCl2, 1% Triton X-100, 5 mM DTT, 0.5 mM CoA, 0.15 mM ATP, 0.44 mM D-luciferin, final concentrations) was added to each well. Plates were then incubated for 15 minutes at room temperature, and subsequently measured on a ViewLux plate reader for luminescent signal using a clear filter with a 10 second exposure and 2x binning. The %Activity was determined from the corrected luminescence values.
# Concentration-response curves were fitted to the signals arising from the resulting luminescence. The concentration-effect curves were then classified based on curve quality (r2), response magnitude and degree of measured activity, and compounds were subsequently categorized based on their curve class.
# Keywords: biased agonism, beta2-AR, beta-arrestin, GPCR, 7TMR, Tango, luminescence, MLSMR, MLPCN, NIH Roadmap, qHTS, NCGC
# Potency means the concentration at half of the fitted maximal effect.
# Sequence of Beta-2 adrenergic receptor (Homo sapiens) (P07550 whole entry, looked up): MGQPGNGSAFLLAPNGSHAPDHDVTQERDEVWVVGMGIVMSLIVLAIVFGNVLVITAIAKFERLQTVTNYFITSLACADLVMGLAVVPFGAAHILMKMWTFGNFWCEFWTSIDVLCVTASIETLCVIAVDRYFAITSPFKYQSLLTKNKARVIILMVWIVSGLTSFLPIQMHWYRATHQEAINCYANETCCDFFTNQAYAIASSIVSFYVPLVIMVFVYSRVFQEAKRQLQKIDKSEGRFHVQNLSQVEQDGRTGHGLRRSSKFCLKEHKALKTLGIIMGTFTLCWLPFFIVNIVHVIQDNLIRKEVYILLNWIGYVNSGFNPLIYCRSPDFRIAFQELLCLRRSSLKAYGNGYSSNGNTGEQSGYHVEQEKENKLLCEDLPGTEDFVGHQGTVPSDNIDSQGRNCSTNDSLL
row,SMILES,Potency
1,FC(F)(F)c1cc(C(F)(F)F)c2ccc(N3CCN(c4ccccc4)CC3)nc2n1,inactive
2,CCN(CC)Cc1csc2ccc(Br)cc12,inactive
3,Cc1cccc(C(=O)NNC(=O)CSc2nnc(C(C)C)n2C)c1,inactive
4,CC1CN(CCCOc2ccccc2-c2ccccc2)CC(C)O1 (stereo not drawn),inactive
5,COc1ccc(OC)c(NC(=O)c2sc3nc(C)cc(C)c3c2N)c1,inactive
6,CSCC[C@H](NC(=O)NC1CCCC1)C(=O)O,inactive
7,CCC(C)NC(=O)c1nn(C)c(=O)c2ccccc12 (stereo not drawn),inactive
8,COc1ccc(N=Nc2c(-c3ccc(OC)cc3)[nH]oc2=O)cc1,inactive
9,COc1ccc(Cl)cc1S(=O)(=O)N1CCC(O)(c2ccc(Cl)cc2)CC1,inactive
10,O=C(Nc1c(-c2ccccc2)nc2c(Br)cc(Br)cn12)c1ccco1,inactive
11,COC(=O)C1(C)NC(c2ccc(C)cc2)C2C(=O)N(c3ccc(F)cc3)C(=O)C21 (stereo not drawn),inactive
12,Cc1ccc(NC(=O)CN(C)C(=O)COC(=O)c2nccnc2N)cc1,inactive
13,CCOC(=O)C1CCN(C(=O)COC(=O)C2CCN(S(=O)(=O)c3ccc4c(c3)OCCO4)CC2)CC1,inactive
14,CC1CCCC(NC(=O)c2cc(-c3ccncc3)nc3ccccc23)C1C (stereo not drawn),inactive
15,CN(c1cccc(NC(=O)c2ccc(CN3CCc4ccccc4C3)cc2)c1)S(C)(=O)=O,inactive
16,COc1cccc(N(CC(=O)NC2CCCC2)C(=O)CCCC(=O)Nc2ccccn2)c1,inactive
17,O=C(Cc1ccc(Cl)cc1)NC(=S)Nc1ccccc1O,inactive
18,CC(=O)c1cccc(NC(=O)CN2C(=O)c3cccnc3Oc3ccc(Cl)cc32)c1,inactive
19,O=C(c1cc2ccccc2o1)N1CCN(c2cccc(C(F)(F)F)c2)CC1,inactive
20,CCN(c1ccccc1)S(=O)(=O)c1ccc(C(=O)Nc2ccccc2OC)cc1,inactive
21,CCOC(=O)CC1COCCN1C(=O)c1cc(COc2ccc(F)c(F)c2)on1 (stereo not drawn),inactive
22,COc1ccc(NC(=O)C2CCC(CNS(=O)(=O)c3csc(C(N)=O)c3)CC2)cc1OC (stereo not drawn),inactive
23,Cc1ccc(NN=Nc2nc3c([nH]2)c(=O)n(C)c(=O)n3C)cc1,inactive
24,COc1ccc(CNC(=O)C(C)NCc2ccccc2Cl)cc1 (stereo not drawn),inactive
25,COC/C=C/C1=CC2=CC(=O)C(C)(OC(=O)CCC(=O)OC)C(=O)C2=CO1 (stereo not drawn),inactive
26,Cc1ccc(CN2CCN(Cc3ccc(OCCO)cc3)CC2CCO)o1 (stereo not drawn),inactive

row,SMILES,Potency
1,CC1(C)CC(=O)C(C=NCc2cccnc2)=C(O)C1,inactive
2,NS(=O)(=O)c1cc2c(cc1Cl)NC(C(Cl)Cl)NS2(=O)=O (stereo not drawn),inactive
3,C=CCNC(=S)N/N=C/c1ccc(OCc2ccccc2)cc1,inactive
4,CNc1nccc(-c2ccc(Cl)cc2)c1C#N,inactive
5,CC1CC(c2ccccc2)n2nc(NC(=O)c3cccs3)nc2N1 (stereo not drawn),inactive
6,CCN(Cc1ccccc1)C(=O)CSc1nc(C)cc2c1C(=O)OC2,inactive
7,O=C(Cn1nnc2ccccc2c1=O)Nc1cc(C(F)(F)F)ccc1N1CCOCC1,inactive
8,CCn1c(CC(=O)Nc2ccc(C)cc2)nnc1SCC(=O)Nc1nc(C)cs1,inactive
9,CC(=O)Oc1ccc(-c2cccc(C(=O)N3CCCCC3)c2)cc1,inactive
10,Cc1cc(S(=O)(=O)c2cc3ccc(O)c(C)c3oc2=O)ccc1F,inactive
11,CCN(CC(=O)Nc1ccccc1C(F)(F)F)C(=O)CSCc1c(C)noc1C,inactive
12,CCOC(=O)Cn1c(O)c(N=NC(=O)CNC(=O)Cc2ccccc2)c2ccccc21,inactive
13,Cc1ccc(/C=N/NC(=O)CN2CCN(Cc3ccccc3)CC2)s1,inactive
14,COc1cc(NC(=O)c2ccc(-c3csc(C)n3)cc2)c(OC)cc1Cl,inactive
15,COc1ccc(C(=O)N(CCN2CCOCC2)CC(=O)NC2CCCC2)cc1OC,inactive
16,CC(=O)N/C(=C\c1ccccc1)C(=O)OC(C)C(=O)N(C)c1ccccc1 (stereo not drawn),inactive
17,Cc1noc(C)c1C(=O)OCC(=O)N1CCN(S(=O)(=O)c2ccc3ccccc3c2)CC1,inactive
18,CC1(C)CC(N(Cc2ccccc2)C(=O)Cc2ccccc2)CCO1 (stereo not drawn),inactive
19,CN(CC(=O)Nc1ccc(F)c(F)c1F)C(=O)Cn1cnc2c1c(=O)n(C)c(=O)n2C,inactive
20,O=C(COc1ccc(Cl)cc1)NCc1nnc(SCC(=O)NCC2CCCO2)o1 (stereo not drawn),inactive
21,COc1ccc(C(C)=O)cc1CN1C(=O)NC2(CCCCC2C)C1=O (stereo not drawn),inactive
22,COc1ccc(/C(O)=C2/C(=O)C(=O)N(CC3CCCO3)C2c2ccc(OC)c(OC)c2)cc1 (stereo not drawn),inactive
23,CC(OC(=O)CN1C(=O)c2ccccc2C1=O)C(=O)c1ccccc1 (stereo not drawn),inactive
24,COc1ccc(Cn2c(-c3ccc(Cl)cc3)c[n+]3ccccc23)cc1,inactive
25,COc1ccc(OC)c(CNC(=O)c2cc(=O)[nH]c3ccc(S(=O)(=O)N4CCCC4)cc23)c1,inactive
26,CC(C)(C)CC(C)(C)NCC(O)COCCOc1ccc(Br)cc1 (stereo not drawn),inactive

row,SMILES,Potency
1,CC(C)C(c1nnnn1C(C)(C)C)N1CCN(Cc2cccnc2)CC1 (stereo not drawn),inactive
2,CCOC(=O)N1CCC(NC(=O)CCc2cn(C)c3ccccc23)CC1,inactive
3,COc1ccc([N+](=O)[O-])cc1NC(=O)C(C)OC(=O)C1c2ccccc2Oc2ccccc21 (stereo not drawn),inactive
4,O=S(=O)(O)CCN1CCOCC1,inactive
5,CCn1ccnc1CN1CCCC(C(=O)c2ccc3c4c(cccc24)CC3)C1 (stereo not drawn),inactive
6,Cc1ccc(NC(=O)CS(=O)CC(=O)N(c2ccccc2)C(C)C(=O)NC2CCCC2)cc1 (stereo not drawn),inactive
7,[O-][N+]12CCCCC1CCCC2CO (stereo not drawn),inactive
8,COc1ccccc1CNS(=O)(=O)CC12CCC(CC1=O)C2(C)C (stereo not drawn),inactive
9,CCCCOC(=O)Nc1nccs1,inactive
10,Cc1ccc(C(=O)N2CC(=O)Nc3ccc(F)cc3C2c2ccc(F)cc2)cc1 (stereo not drawn),inactive
11,CC(C)C[C@@H](NC(=O)[C@H]1CCCN1C(=O)Cc1ccccc1)C(N)=O (PhAc-[dP]-[dL]-NH2),inactive
12,COc1cc(C2C3=C(CCCC3=O)OC3=C2C(=O)CCC3)ccc1OCC(=O)Nc1ccccc1,inactive
13,O=C(CSc1ccc(-c2ccc(-n3cccn3)cc2)nn1)Nc1ccc([N+](=O)[O-])cc1,inactive
14,Cc1nc2scc(-c3cccs3)c2c(=O)n1N,inactive
15,COc1ccccc1OCc1ccc(C(=O)NC(C)c2ccccc2)o1 (stereo not drawn),inactive
16,CCOc1ccc(OCC)c(NC(=O)CSc2nnc(Cn3cnc4ccccc43)n2C)c1,inactive
17,N#C/C(=C\c1cccnc1)C(=O)Nc1ccc(SC(F)F)cc1,inactive
18,Cc1ccc(C(C(=O)NCC2CCCO2)N(C(=O)c2snc(C(N)=O)c2N)c2ccc(C(C)C)cc2)o1 (stereo not drawn),inactive
19,C/C=C/C(=O)Nc1nnc(C(C)C)s1,inactive
20,O=C1CSc2ccc(S(=O)(=O)NCc3ccccc3)cc2N1,inactive
21,O=S(=O)(NC1CCCCC1)c1ccc(F)c2ccccc12,inactive
22,Cc1ccccc1NC(=O)C(C)OC(=O)CCC(=O)N(CC(C)C)c1c(N)n(CC(C)C)c(=O)[nH]c1=O (stereo not drawn),inactive
23,Cc1cc(NC(=O)CSc2nccn2-c2ccc([N+](=O)[O-])cc2)no1,inactive
24,CCOc1ccc2c(c1)c(=O)c(S(=O)(=O)c1ccc(C)cc1)cn2CC,inactive
25,Cc1nc2ccc(NC(=O)C3CCCCC3)cc2s1,inactive
26,CCCOc1ccc(-c2c(C(=O)N/N=C/c3ccco3)nnn2-c2nonc2N)cc1,inactive

row,SMILES,Potency
1,Cc1ccc(SCC(=O)NNC(=O)c2ccc(S(C)(=O)=O)cc2)cc1,inactive
2,Cc1ccc(NC(=S)NCCc2ccc(Cl)cc2)c(C)c1,inactive
3,CN(C(=O)CSc1nnc(-c2ccc(C(C)(C)C)cc2)n1C)C1CCS(=O)(=O)C1 (stereo not drawn),inactive
4,C=CCn1c(SCC(=O)NC23CC4CC(CC(C4)C2)C3)nc(O)cc1=O,inactive
5,CC1CCN(c2oc(-c3ccccc3F)nc2C#N)CC1,inactive
6,C[C@H](CO)N1C[C@H](C)[C@@H](CN(C)C(=O)Nc2ccc3c(c2)OCO3)Oc2c(cccc2N(C)C)C1=O,inactive
7,COc1ccc(CNS(=O)(=O)c2cc3c4c(c2)CCN4C(=O)CC3)cc1,inactive
8,CC(C)CC[n+]1ccn(C2=C([O-])c3ccccc3C(=O)/C2=N\S(=O)(=O)c2ccccc2)c1,inactive
9,C=C1CCN([C@H](C(=O)NCc2cc(OC)c(OC)c(OC)c2)C(C)C)S(=O)(=O)c2ccccc21,inactive
10,CC(C)[C@H](NC(=O)c1ccc(F)cc1)C(=O)OCC(=O)NC(=O)c1cccn1C,inactive
11,Cc1ccccc1CCNC(=O)C1CCC(=O)N(Cc2ccc(Cl)cc2)C1 (stereo not drawn),inactive
12,COc1ccc(NC(=O)Cn2c(-c3ccc(OC)cc3)cn(-c3ccc(C)cc3)c2=O)cc1,inactive
13,O=C(CCn1nnnc1CN1CCOCC1)N1CCC(c2ccccc2Cl)C1 (stereo not drawn),inactive
14,CCCCN=C1N/C(=C\c2ccco2)C(=O)N1c1ccccc1,inactive
15,CC1Cc2ccccc2N1C(=O)Cn1cnc2ccccc2c1=O (stereo not drawn),inactive
16,COc1ccc2ccccc2c1CNCc1ccccn1,inactive
17,CC1(C)O[C@H]2CC(=O)OCC23[C@H]2CC[C@@]4(C)[C@H](c5ccoc5)OC(=O)[C@H]5O[C@]54[C@]2(C)C(=O)C[C@@H]13 (stereo partly drawn),inactive
18,O=C(NCCc1ccc(C(F)(F)F)cc1)c1ccc2c(c1)OCO2,inactive
19,COc1ccc(OC)c(CNC(=O)Cn2nc(C)c3c(C)n(-c4ccc(C)cc4)nc3c2=O)c1,inactive
20,CCSc1nc2c(c(=O)[nH]1)C(c1cccnc1)C(C(=O)OC(C)C)=C(C)N2 (stereo not drawn),inactive
21,O=C(CN(Cc1ccccc1)C(=O)c1ccc2c(c1)OCCO2)NCc1ccc2c(c1)OCO2,inactive
22,CCOC(=O)c1sc(N)c(C#N)c1COC(=O)C1=COCCO1,inactive
23,CCCN1CCN(C(=O)Cn2ncc3ccccc32)CC1,inactive
24,CC(C)OCCCNC(=O)c1ccc(C2SCC(=O)N2Cc2ccco2)cc1 (stereo not drawn),inactive
25,Oc1ccc(N=Cc2sc3ccccc3c2Cl)cc1,13 µM (active)
